Source: PubChem BioAssay (NMMLSC)
AGP1 TOR yeast – yeast TOR pathway AGP1-GFP modulation; GFP response vs DMSO, % at 10 µM; S. cerevisiae AGP1-GFP multiplex flow cytometry, 3 h; GFP as percent of DMSO wells; actives 0.02% (n = 320,000);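 active means GFP response relative to DMSO above a set limit, near screen average plus 3 SD, cut at about 150% in these data; inconclusive means fewer than 70 cells counted for the yeast strain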;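 further: median GFP channel fluorescence of the gated AGP1 strain per well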
RPL19A-GFP yeast – alters RPL19A-GFP fluorescence in TOR pathway yeast screen; S. cerevisiae RPL19A-GFP strain, flow cytometry, 3 h; active compounds read low; percent response vs DMSO, % at 10 µM; actives 0.3% (n = 330,000);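 active means percent response vs DMSO below 50%; inconclusive means fewer than 70 events counted for the yeast strain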;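 further: median channel GFP fluorescence of the barcoded RPL19A-GFP strain; ratio of sample median GFP to plate DMSO average so 100% = DMSO; lower means less RPL19A-GFP as with rapamycin TOR inhibition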
MEP2 TOR yeast – modulators of TOR pathway MEP2-GFP in S. cerevisiae. actives 0.51% (n = 330,000). S. cerevisiae MEP2-GFP strain, flow cytometry GFP, 3 h; 100% = DMSO control level. AID 2016. GFP response vs DMSO, % at 10 µM;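 active means GFP response versus DMSO above a set limit, roughly screen mean plus 3 SD, cut at about 180% in these data; inconclusive means fewer than 70 cells counted for a yeast strain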;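 further: median GFP fluorescence of the barcode-gated MEP2-GFP cells per well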
CIT2 TOR yeast – alters CIT2-GFP fluorescence in TOR pathway yeast screen; S. cerevisiae CIT2-GFP strain, flow cytometry, 3 h; 100 means same as DMSO wells; GFP response vs DMSO, % at 10 µM; actives 0.065% (n = 320,000);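 active means GFP response relative to DMSO above a set limit, near the screen mean plus 3 SD, cut at about 150% in these data; inconclusive means Fewer than 70 cells measured for a yeast strain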;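 further: ratio of well median GFP fluorescence to mean of DMSO wells on the plate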
LAP4-GFP MLPCN – modulators of TOR pathway LAP4-GFP in S. cerevisiae. S. cerevisiae LAP4-GFP multiplex, flow cytometry GFP, 3 h; median GFP as percent of DMSO wells. GFP response vs DMSO, % at 10 µM. actives 0.34% (n = 320,000);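 active means GFP response vs DMSO above a set limit, about the screen mean plus 3 SD, cut at about 150% in these data; inconclusive means under 70 cell events counted for the yeast strain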
Myeloid diff 2 – myeloid differentiation induction; actives 1% (n = 360,000); AID 624256; ER-HoxA9 myeloid progenitors, lysozyme-GFP differentiation, flow cytometry; calls only at 10 µM;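 active means normalized GFP-positive differentiation at or above the plate's own cutoff, the solvent-only control mean plus 3 SD; inconclusive means no clear call, values can overlap the other calls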;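 further: cells exposed to compound for four days before flow analysis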
Numbers without * were called inactive; i = inactive; ? = inconclusive; . = no result shown; + = active, no number; [ ] = remark or other dose. An excerpt weighted towards active compounds, which were near 1.8% of everything screened.

SMILES | AGP1 TOR yeast | RPL19A-GFP yeast | MEP2 TOR yeast | CIT2 TOR yeast | LAP4-GFP MLPCN | Myeloid diff 2
O=S(=O)(Nc1nc2ccccc2nc1Cl)c1ccccc1 | 98.0 | 107.1 | 104.3 | 97.8 | 90.1 | i
CCOC(=O)CNC(=O)c1cn(CC(C)C)c(=O)c2cc(OC)c(OC)cc12 | ? | 41.2*[may fluoresce violet] | 247.8*[may fluoresce violet] | ? | 75.8 | i
CCN(Cc1ccccc1)C(=O)c1cccc(S(=O)(=O)N2CCN(c3ccccc3)CC2)c1 | 110.1 | 100.2 | 105.0 | 109.0 | 105.2 | +
CCCCOC(=O)Nc1ccc(S(=O)(=O)Nn2cnnc2)cc1 | ? | 38.8*[may fluoresce violet] | 278.0*[may fluoresce violet] | ? | 73.3 | i
Cc1ccc(-n2c(=O)c(C#N)cc3c(=O)n4cccc(C)c4nc32)cc1 | 22.0 | 42.5*[may fluoresce violet] | 150.1 | ? | 83.2 | i
CCCCN(CCCC)S(=O)(=O)c1ccc(NS(=O)(=O)c2ccc(NC(C)=O)cc2)cc1 | 98.0 | . | 94.0 | 97.7 | 96.3 | i
CCOC(=O)c1cc(C#N)c(N2CCNCC2)nc1C(F)(F)F | 108.4 | 96.8 | 101.8 | 101.1 | 109.9 | i
COc1cc2nc(/C=C/c3ccc(N(C)C)cc3)sc2cc1SC | 94.9 | 94.3 | 107.7 | 89.2 | 110.0 | +
O=C(Nc1ccccc1N1CCCC1)c1ccc([N+](=O)[O-])o1 | 94.0 | 101.4 | 96.4 | 85.2 | 106.2 | +
C(=N\Nc1nc(Nc2ccccc2)nc(N2CCOCC2)n1)/c1c[nH]c2ccccc12 | ? | 42.1*[may fluoresce violet] | 447.5*[may fluoresce violet] | ? | 96.1 | .
CCOC(=O)C1=C(Cc2ccc(F)cc2)C(=O)c2ccccc2C1=O | 81.0 | 92.8 | 110.2 | 82.5 | 155.1* | +
CC(C)c1ccc(S(=O)(=O)/N=C2\C=C(NS(=O)(=O)c3ccccc3)C(=O)c3ccccc32)cc1 | ? | 25.2*[may fluoresce violet] | 276.5*[may fluoresce violet] | ? | 88.5 | .
CC1CCC(NC(=O)c2nn(C)c3c2CSc2ccccc2-3)CC1 (configuration not stated) | 94.3 | 92.5 | 100.5 | 96.7 | 99.4 | i
Cc1cc(NC(=O)CN2CCN(c3ccccc3O)CC2)no1 | 104.9 | 99.5 | 103.1 | 101.5 | 99.0 | i
CCOC(=O)C[C@H]1c2ccccc2S(=O)(=O)N1Cc1ccc(Cl)cc1 | 91.9 | 99.3 | 94.9 | 87.8 | 117.0 | i
COc1ccccc1C(=O)NNC(=O)C(=O)Nc1cccc(Cl)c1C | 105.2 | 100.5 | 142.4 | 121.5 | 262.8* | i
Cc1[nH]c(C)c(S(=O)(=O)N2CCN(c3cccc(Cl)c3)CC2)c1C(=O)N1CCCC1 | 99.7 | 100.1 | 102.7 | 101.8 | 85.8 | i
NC1=NC(=O)C(CC(=O)c2ccc(Cl)cc2)S1 (configuration not stated) | 94.4 | 98.3 | 183.1* | 96.4 | 125.2 | i
Cc1cc(NC(=O)C(C)SCC(=O)OCc2ccc(Cl)cc2Cl)no1 (configuration not stated) | 105.3 | 89.5 | 117.3 | 72.1 | 94.1 | i
O=C(c1ccc(S(=O)(=O)Cc2cc(F)ccc2F)c([N+](=O)[O-])c1)N1CCCC1 | 103.3 | 98.2 | 95.5 | 103.0 | 112.5 | i
O=CNc1cc(-c2ccccc2)cn2c(-c3ccc(F)c(Cl)c3)cnc12 | . | . | . | . | . | i
Cc1cc(C)n(-c2ccccc2C#N)n1 | 97.5 | 96.2 | 94.3 | 100.9 | 101.8 | i
C#CCOCCOCCOCCNc1nc(N2CCN(C(=O)CCCCCCCCCCNC(=O)[C@H](CCCCN)n3cc(CCO)nn3)CC2)nc(N2CCN(C(=O)CCCCCCCCCCNC(=O)[C@H](CCCCN)n3cc(CCO)nn3)CC2)n1 | 77.4 | 89.0 | 88.0 | 86.6 | 129.2 | i
Cn1nc(C(=O)Oc2cc(=O)n(C)c3ccccc23)c2ccccc2c1=O | 93.8 | 98.0 | 96.0 | 93.6 | 88.6 | i
COC(=O)c1cc(OC)c(OC)cc1NC(=O)CSc1nnnn1Cc1ccccc1 | ? | 56.1 | 230.4*[may fluoresce violet] | ? | 70.8 | i
SMILES | AGP1 TOR yeast | RPL19A-GFP yeast | MEP2 TOR yeast | CIT2 TOR yeast | LAP4-GFP MLPCN | Myeloid diff 2
CCN(CC)c1ccc(-c2sc(Nc3ccccc3)n[n+]2-c2ccc(F)cc2)cc1 | 91.9 | 106.0 | 130.2 | 103.2 | 122.7 | +
Cc1ccc(C)c(OCc2nnc(SCC(=O)NCc3ccc4c(c3)OCO4)o2)c1 | 92.6 | 104.7 | 101.0 | 98.8 | 92.3 | i
Cc1cc(CN2CCCC(C(=O)Nc3ccc(-c4nc5ccccc5[nH]4)cc3)C2)n[nH]1 (configuration not stated) | 102.0 | 100.4 | 97.6 | 96.2 | 97.0 | i
CCOC(=O)c1ccc(NC(=O)c2ccc3c(c2)C(=O)N(Cc2cccnc2)C3=O)cc1 | 125.5 | 83.9 | 92.5 | 86.8 | 168.2* | i
COc1ccc(OC)c(NC(=O)COC(=O)/C=C/c2ccco2)c1 | 84.2 | 87.5 | 88.7 | 80.1 | 96.8 | i
CCc1c(O)nc(SCC(=O)NCc2ccco2)[nH]c1=O | 27.6 | 39.3*[may fluoresce violet] | 677.5*[may fluoresce violet] | ? | 203.8*[may fluoresce violet] | i
Cc1cc(C(=O)OCC(=O)N2CCC(c3ccccc3)=N2)ccc1[N+](=O)[O-] | 107.2 | 98.7 | 98.5 | 93.6 | 109.9 | i
N#Cc1cc2c(=O)n3ccccc3nc2n(Cc2cccnc2)c1=O | 19.2 | 40.9*[may fluoresce violet] | 187.6*[may fluoresce violet] | ? | 81.4 | i
CC(=O)Nc1cccc(NS(=O)(=O)c2c(C)noc2C)c1 | 100.4 | 102.0 | 102.6 | 115.6 | 96.3 | i
Oc1ccc(Cl)cc1-c1cc(-c2ccco2)[nH]n1 | 39.3 | . | 251.8* | 100.3 | 97.5 | i
O=[N+]([O-])c1cc(C(F)(F)F)ccc1NCCc1ccccn1 | 76.2 | 62.8 | 86.0 | 79.4 | 219.0* | i
Cc1nnc(-c2cccc(Br)c2)c2cn(-c3ccccc3)nc12 | 87.2 | 102.6 | 95.4 | 94.4 | 112.8 | +
CCN/C=C(\C#N)S(=O)(=O)c1ccc(Br)cc1 | 104.7 | 95.0 | 97.7 | 93.2 | 101.6 | i
COc1ccc(OC)c(NC(=O)CSc2ncnc3c2cnn3-c2ccccc2Cl)c1 | 102.4 | 104.6 | 99.5 | 104.0 | 105.4 | +
Cc1ccc2nc(Nc3ccccc3)c(C=O)c(=O)n2c1 | 80.5 | 102.2 | 102.3 | 95.5 | 96.8 | i
COc1cc(S(=O)(=O)n2ccc(C)n2)ccc1Cl | 106.6 | 102.5 | 105.8 | 106.2 | 104.2 | i
N=c1c(C(=O)NC2CCCC2)cc2c(=O)n3ccccc3nc2n1CCCN1CCOCC1 | ? | 50.7 | 184.0*[may fluoresce violet] | ? | 74.0 | i
Cc1cc(C)c2nc3sc(=Cc4ccc(-c5ccccc5C(=O)O)o4)c(=O)n3c2c1 | . | . | . | . | . | i
Cc1cccc(-n2ncc3c(NCc4ccccc4)ncnc32)c1 | 92.3 | 93.9 | 96.0 | 90.5 | 108.2 | +
Cc1ccc(NC(=O)c2ccc([N+](=O)[O-])o2)cc1C | 81.3 | 94.6 | 102.5 | 73.5 | 200.3* | .
CC[N+](CC)(CC#Cc1ccccc1)CC#Cc1ccccc1 | 104.0 | 97.0 | 98.2 | 98.3 | 110.2 | ?
Cc1sc2nc(SCc3ccc(C(=O)O)cc3)n(Cc3ccco3)c(=O)c2c1C | 105.8 | 98.7 | 100.5 | 97.0 | 102.3 | i
COc1ccc(F)cc1S(=O)(=O)Nc1cc2c3c(c1)CCN3C(=O)CC2 | 96.9 | 93.9 | 94.7 | 96.6 | 91.0 | i
